A short description of assay [1]: qHTS assay to identify small molecule antagonists of the glucocorticoid receptor (GR) signaling pathway - cell viability counter screen (AID 720693). Note: nearly all actives have a fitted effect of over 55% in size.
A short description of assay [2]: qHTS assay for identifying genotoxic compounds that show differential cytotoxicity against isogenic chicken DT40 cell lines with known DNA damage response pathways - wild type cell line (AID 743012). Note: nearly all actives have a fitted effect of over 60% in size. Note: potency is the fitted concentration of half-maximal effect. The procedure, abridged: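 Quantitative HTS on parental DT40 cells: 40 h compound treatment at 37 C/5% CO2, with viability then determined by CellTiter-Glo luminescence. Values serve as the DNA repair-proficient reference for differential cytotoxicity.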

A short description of assay [3]: qHTS assay for identifying genotoxic compounds that show differential cytotoxicity against isogenic chicken DT40 cell lines with known DNA damage response pathways - Rad54/Ku70 mutant cell line (AID 743015). Note: nearly all actives have a fitted effect of over 60% in size. Note: potency is the fitted concentration of half-maximal effect.
Assay [4] can be described thus: qHTS assay to identify small molecule antagonists of the androgen receptor (AR) signaling pathway - cell viability counter screen (AID 743033; note: nearly all actives have a fitted effect of over 45% in size).
The nature of assay [5]: qHTS assay to identify small molecule antagonists of the androgen receptor (AR) signaling pathway using the MDA cell line - cell viability counter screen (AID 743041; note: nearly all actives have a fitted effect of over 45% in size). The procedure, abridged: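 Same-well cytotoxicity was assessed by CellTiter-Fluor in MDA-kb2 AR-luc cells after 16 h of compound treatment under R1881 agonism.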
The test system of assay [6] is thyroid hormone receptor (rat, GH3 cells). In words: qHTS assay to identify small molecule agonists of the thyroid receptor (TR) signaling pathway (AID 743066; calls by dose curve).
Assay [7] in a line: qHTS assay to identify small molecule antagonists of the estrogen receptor alpha (ER-alpha) signaling pathway - cell viability counter screen (AID 743074; calls by dose curve;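 note: HEK293 cells carrying ER-alpha-UAS-bla reporter stimulated with 17beta-estradiol; nearly all actives have a fitted effect of over 45% in size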).
The nature of assay [8]: qHTS assay to identify small molecule antagonists of the estrogen receptor alpha (ER-alpha) signaling pathway using the BG1 cell line - cell viability counter screen (AID 743081).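 Note: compound given together with 17beta-estradiol as the ER stimulus; nearly all actives have a fitted effect of over 45% in size.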
The next assay addresses Aromatase (Homo sapiens) (UniProt P11511). The assay is described as follows: qHTS assay to identify aromatase inhibitors (AID 743083). Note: nearly all actives have a fitted effect of over 55% in size.
The nature of assay [9]: qHTS assay for identifying genotoxic compounds that show differential cytotoxicity against isogenic chicken DT40 cell lines with known DNA damage response pathways - Rev3 mutant cell line (AID 743014). Note: nearly all actives have a fitted effect of over 55% in size. Note: potency is the fitted concentration of half-maximal effect.
Assay [10] is described as follows: qHTS assay to identify small molecule antagonists of the thyroid receptor (TR) signaling pathway (AID 743065). Note: nearly all actives have a fitted effect of over 55% in size. Note: potency is the fitted concentration of half-maximal effect. The procedure, abridged:
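GH3.TRE-Luc rat pituitary cells (two TREs driving luciferase) were dosed with compound, then stimulated with 1 nM T3 (final) for 23.5 h at 37 C. ONE-Glo luminescence was the read-out, with CellTiter-Fluor fluorescence as the cytotoxicity counter-screen.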

Assay [11] concerns the target Estrogen receptor (Homo sapiens) (UniProt P03372). The assay is described as follows: qHTS assay to identify small molecule agonists of the estrogen receptor alpha (ER-alpha) signaling pathway (AID 743075; calls by dose curve;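 note: HEK293 GripTite cells with ER-alpha and UAS-driven beta-lactamase reporter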; note: potency is the fitted concentration of half-maximal effect).
Assay [12] is described as follows: qHTS assay to identify small molecule antagonists of the thyroid receptor (TR) signaling pathway - cell viability counter screen (AID 743064). Note: nearly all actives have a fitted effect of over 50% in size. Note: potency is the fitted concentration of half-maximal effect. The procedure, abridged:
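GH3.TRE-Luc rat pituitary cells dosed after 4 hr plating, co-stimulated with T3 at 1 nM final, incubated 23.5 h at 37 C. Viability measured in the same wells by CellTiter-Fluor fluorescence after 30 min further at 37 C.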

For assay [13], the target named is Estrogen receptor (Homo sapiens) (UniProt P03372). The assay is described as follows: qHTS assay to identify small molecule antagonists of the estrogen receptor alpha (ER-alpha) signaling pathway (AID 743069; active = well fitted curve in the direction sought with a large enough effect in the signal ratio in the repeat runs, not every such curve was filed as active; the % refers to the signal ratio). The procedure, abridged:
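Reporter cells (ER-alpha-bla, HEK293 background) are conditioned overnight in stripped-serum medium (2% charcoal-stripped FBS). Compound and 17beta-estradiol exposure runs 18 hr at 37C, 5% CO2.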

Assay [14] shares this target. In words: qHTS assay to identify small molecule agonists of the estrogen receptor alpha (ER-alpha) signaling pathway using the BG1 cell line (AID 743079). Note: nearly all actives have a fitted effect of over 20% in size. Note: potency is the fitted concentration of half-maximal effect. Conditions: BG1Luc4E2 cells, ERE-luciferase agonist, 22 h; activation: at 70.3 µM (top of the series).
Assay [15] in a line: qHTS assay to identify small molecule antagonists of the estrogen receptor alpha (ER-alpha) signaling pathway using the BG1 cell line (AID 743080; calls by dose curve;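 note: BG1 cells stimulated with 17beta-estradiol alongside compound; nearly all actives have a fitted effect of over 25% in size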; note: potency is the fitted concentration of half-maximal effect). The procedure, abridged: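 Luminescence from a 4×ERE-luciferase reporter in BG1-Luc-4E2 cells served as read-out. Cells, pre-cultured 5 days in stripped-serum phenol-red-free medium, were exposed to compound with 17beta-estradiol co-stimulation for 21.5 h at 37 C.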

Assay [16] deals with Androgen receptor (Homo sapiens) (UniProt P10275). The assay is described as follows: qHTS assay to identify small molecule agonists of the androgen receptor (AR) signaling pathway (AID 743036; active = well fitted activation curve with a large enough effect in the signal ratio in the repeat runs, with a control signal flat, not every such curve was filed as active; the % refers to the signal ratio; note: potency is the fitted concentration of half-maximal effect). The procedure, abridged:
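AR-UAS-bla HEK293 cells, plated 4 h before dosing, were treated with compound for 16 h at 37C. beta-Lactamase reporter read after 2 h with LiveBLAzer B/G FRET substrate at room temperature.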

For assay [17] the target is unchanged. The assay is described as follows: qHTS assay to identify small molecule agonists of the androgen receptor (AR) signaling pathway using the MDA cell line (AID 743040; note: nearly all actives have a fitted effect of over 20% in size; note: potency is the fitted concentration of half-maximal effect). The procedure, abridged:
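Human breast carcinoma MDA-kb2 reporter cells (MMTV-luc, AR/GR elements) were treated for 16 h at 37C in 0% CO2 following a 5 h settling period. Signal was quantified by ONE-Glo luminescence.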

Assay [18] shares this target. The assay is described as follows: qHTS assay to identify small molecule antagonists of the androgen receptor (AR) signaling pathway (AID 743035; active = well fitted inhibition curve with a large enough effect in the signal ratio in the repeat runs, not every such curve was filed as active; the % refers to the signal ratio). The procedure, abridged:
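Cell line: GeneBLAzer AR-UAS-bla GripTite (HEK293). Stimulus: R1881 added after compound. Exposure: 16 h, 37C, 5% CO2. Readout: LiveBLAzer B/G FRET fluorescence after 2 h at room temperature.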

For assay [19] the target is unchanged. The assay is described as follows: qHTS assay to identify small molecule antagonists of the androgen receptor (AR) signaling pathway using the MDA cell line (AID 743042; note: nearly all actives have a fitted effect of over 55% in size). The procedure, abridged: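 MDA-kb2 breast carcinoma cells carrying MMTV-luciferase (AR/GR responsive) were co-treated with compounds and the agonist R1881 for 16 h at 37C. Inhibition read as ONE-Glo luminescence; CellTiter-Fluor fluorescence measured in parallel for cytotoxicity.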

Each structure is given as a SMILES string. Values without a mark were called inactive. Inconclusive results are not listed. Calls of active or inactive are those of the source. Unless noted, calls come from the whole dose curve; as a rule, active = well fitted curve in the direction sought with a large enough effect in the repeat runs; inconclusive = weak or mixed curves; inactive = no such curve, though single readings can be large; an effect the other way counts as inactive or inconclusive.
% is set by controls: 0 for no effect and ±100 for the full control effect.

Chain of Aromatase (Homo sapiens) (P11511 whole entry, looked up): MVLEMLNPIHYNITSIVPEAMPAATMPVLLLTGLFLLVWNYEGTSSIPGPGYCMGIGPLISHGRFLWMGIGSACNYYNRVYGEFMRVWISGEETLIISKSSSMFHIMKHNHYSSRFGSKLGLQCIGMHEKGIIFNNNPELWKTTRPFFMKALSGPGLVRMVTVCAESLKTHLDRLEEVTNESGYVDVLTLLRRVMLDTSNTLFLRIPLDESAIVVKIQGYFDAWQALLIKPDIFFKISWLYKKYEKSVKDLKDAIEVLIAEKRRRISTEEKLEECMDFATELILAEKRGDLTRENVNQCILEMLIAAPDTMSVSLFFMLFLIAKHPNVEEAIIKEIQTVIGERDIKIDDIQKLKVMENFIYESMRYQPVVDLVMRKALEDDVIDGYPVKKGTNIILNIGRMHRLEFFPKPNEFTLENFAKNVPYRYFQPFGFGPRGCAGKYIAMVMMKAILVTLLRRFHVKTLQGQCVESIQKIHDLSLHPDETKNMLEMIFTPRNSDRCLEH
Chain of Estrogen receptor (Homo sapiens) (P03372 whole entry, looked up): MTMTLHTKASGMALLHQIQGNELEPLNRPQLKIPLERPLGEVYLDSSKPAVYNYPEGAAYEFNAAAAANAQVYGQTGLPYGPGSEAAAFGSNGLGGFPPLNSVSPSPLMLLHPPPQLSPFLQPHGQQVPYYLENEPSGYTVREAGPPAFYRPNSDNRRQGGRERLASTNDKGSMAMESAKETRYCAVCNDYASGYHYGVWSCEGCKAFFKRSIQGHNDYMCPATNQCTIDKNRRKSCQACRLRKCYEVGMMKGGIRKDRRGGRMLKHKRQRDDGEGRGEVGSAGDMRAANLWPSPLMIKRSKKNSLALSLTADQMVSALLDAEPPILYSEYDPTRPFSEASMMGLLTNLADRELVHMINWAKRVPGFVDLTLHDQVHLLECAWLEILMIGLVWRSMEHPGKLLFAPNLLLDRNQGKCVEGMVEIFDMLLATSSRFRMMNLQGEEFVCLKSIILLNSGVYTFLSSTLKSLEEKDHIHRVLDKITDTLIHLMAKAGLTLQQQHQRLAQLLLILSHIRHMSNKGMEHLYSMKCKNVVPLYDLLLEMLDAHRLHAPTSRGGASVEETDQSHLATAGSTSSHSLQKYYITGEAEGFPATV
Chain of Androgen receptor (Homo sapiens) (P10275 whole entry, looked up): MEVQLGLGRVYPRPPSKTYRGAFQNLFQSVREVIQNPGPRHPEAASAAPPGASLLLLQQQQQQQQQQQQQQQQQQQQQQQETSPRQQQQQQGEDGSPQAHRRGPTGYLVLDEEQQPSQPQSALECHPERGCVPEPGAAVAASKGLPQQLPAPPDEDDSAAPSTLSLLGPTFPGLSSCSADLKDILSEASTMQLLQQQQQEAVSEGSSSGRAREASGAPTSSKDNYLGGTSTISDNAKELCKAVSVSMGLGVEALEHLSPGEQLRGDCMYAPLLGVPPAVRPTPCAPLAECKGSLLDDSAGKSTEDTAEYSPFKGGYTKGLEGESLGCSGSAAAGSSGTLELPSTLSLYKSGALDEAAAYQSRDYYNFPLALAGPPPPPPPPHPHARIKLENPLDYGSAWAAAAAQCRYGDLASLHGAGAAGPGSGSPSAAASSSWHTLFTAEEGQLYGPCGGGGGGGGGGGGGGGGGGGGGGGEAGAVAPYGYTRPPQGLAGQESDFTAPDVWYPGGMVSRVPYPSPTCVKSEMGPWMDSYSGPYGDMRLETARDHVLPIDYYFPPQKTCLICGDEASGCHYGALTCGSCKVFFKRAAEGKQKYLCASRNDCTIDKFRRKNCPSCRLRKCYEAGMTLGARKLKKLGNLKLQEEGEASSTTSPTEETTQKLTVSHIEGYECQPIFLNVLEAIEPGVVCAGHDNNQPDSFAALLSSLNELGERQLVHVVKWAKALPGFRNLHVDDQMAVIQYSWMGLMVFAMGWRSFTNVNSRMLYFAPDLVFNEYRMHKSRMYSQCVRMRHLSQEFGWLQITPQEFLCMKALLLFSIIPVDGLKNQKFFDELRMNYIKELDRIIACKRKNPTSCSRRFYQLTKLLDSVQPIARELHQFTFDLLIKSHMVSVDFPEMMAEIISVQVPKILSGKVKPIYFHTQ

Consider `CCCCCCCC/C=C\CCCCCCCC(=O)OC`, for which the Potency result in assay [1], in assay [2], in [3], in assay [4], in assay [5] and in assay [7] was “inactive” each time. The Potency entry (in [8]; in the assay with Aromatase (Homo sapiens)) was “inactive” in each case. Further, the molecule was called inactive in [6].
As for `CCCCC(=O)O[C@]1(C(=O)CO)[C@@H](C)C[C@H]2[C@@H]3CCC4=CC(=O)C=C[C@]4(C)[C@@]3(F)[C@@H](O)C[C@@]21C`, the Potency entry (in [1]; in assay [5]; in assay [7]; in assay [11]; in assay [8]; in the assay with Aromatase (Homo sapiens)) was “inactive” in each case. Moreover, the Potency in assay [2] was 43.3 µM (active); in assay [9], 24.3 µM (active); in [3], 24.3 µM (active); in assay [10], 61.1 µM (active). Moreover, in [6], the molecule was called inactive.
Regarding `Cc1ccnc2ccccc12`, the Potency entry in [1], in assay [2], in [3], in assay [4], in assay [5] and in [12] was “inactive” throughout. In addition, the Potency entry in assay [10], in [13], in assay [7], in assay [11], in assay [14] and in assay [15] was “inactive” in each case. For the same molecule, the Potency result (in assay [8]; in the assay with Aromatase (Homo sapiens)) was “inactive” in each case. Besides, the outcome in [6] was inactive.
Turning to `[O]=[Bi]`, the figures for the viability change, negative = cytotoxic in assay [1] and in assay [5] were -0.0549% [at 7.04 µM] and -2.29% [at 8.47 µM], respectively. Moreover, the activity change, negative = cytotoxicity in assay [2] is -3.35% [at 8.52 µM]; in assay [3], 2.55% [at 8.55 µM]; in assay [4] it was -10.1% [at 7.04 µM]; in assay [8], 0.603% [at 8.47 µM]. Also, the activity change, negative = cytotoxic in assay [12] is 1.51% [at 8.44 µM]. Also, the activity, negative = inhibition in assay [10] was -1.71% [at 8.44 µM]; in [13] it was -6.92% [at 6.71 µM]; in the assay with Aromatase (Homo sapiens), 15.6% [at 8.47 µM]. Further, the activation in assay [6] is -0.257% [at 8.08 µM]; in [11], -1.87% [at 6.71 µM]. Besides, the activity, negative = cytotoxicity in assay [7] was -18.5% [at 6.72 µM]. The activity change, negative = inhibition in assay [15] is 3.19% [at 8.47 µM].
Regarding `Oc1ccc(Nc2ccccc2)cc1`, the Potency result in assay [1], in assay [4], in assay [16], in assay [17], in [5] and in assay [7] was “inactive” throughout. Further, the Potency result (in assay [15]; in assay [8]; with Aromatase (Homo sapiens)) was “inactive” in each case. Besides, the Potency in [2] was 5.45 µM (active); in assay [3], 6.86 µM (active); in assay [12] it was 54.5 µM (active); in [11] it was 55 µM [activator] (active); in [14], 30.6 µM (active). Also, the outcome in assay [6] was inactive.
For `Cc1ccc(/C=N/n2c(-c3ccccc3)csc2=S)cc1`, the Potency entry in assay [1], in [4], in assay [5], in assay [12] and in assay [8] was “inactive” each time. Besides, the results for the Potency in [2], in assay [3] and in [10] were 26.6 µM (active), 29.8 µM (active) and 23.7 µM (active), respectively. Further, the molecule was called inactive in assay [6].
Take `CCCC(=O)O[C@]1(C(=O)COC(=O)CC)CC[C@H]2[C@@H]3CCC4=CC(=O)CC[C@]4(C)[C@H]3[C@@H](O)C[C@@]21C`: the Potency entry in assay [1], in assay [2], in assay [3], in assay [4], in assay [18] and in assay [19] was “inactive” each time. The Potency result (in assay [12]; in assay [10]; in assay [7]; in assay [11]; in [8]; with Aromatase (Homo sapiens)) was “inactive” each time. Also, the Potency was 23.9 nM (active) in assay [16] and 119 nM (active) in assay [17]. In [6], the molecule was called inactive.
On to `COc1ccc(C(=O)c2cccc(O)c2)c(OC)c1`, for which the Potency result in assay [1], in [2], in [9], in [4], in assay [17] and in [19] was “inactive” throughout. Besides, the Potency result (in [13]; in assay [7]; in assay [8]; in the assay with Aromatase (Homo sapiens)) was “inactive” throughout. The molecule was called inactive in assay [6]. Moreover, the figures for the Potency in assay [11], in assay [14] and in assay [15] were 24.5 µM [activator] (active), 6.84 µM (active) and 68.5 µM (active), respectively.

The values above are taken from PubChem BioAssay (Tox21).
